For 104 molecules, IC50 and inhibition results are on record in PubChem BioAssay AID624351 (Southern Research Specialized Biocontainment Screening …, 2012).

Hit rate of the full screen: of about 2,400 compounds, about 1,400 (58%) were called active.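 How the source made its calls: active means inhibition of 30% or more at any tested dose; inconclusive means primary hits over the limit that were never retested; inactive means the rest.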 So high a share suggests a set chosen from earlier hits. Some of the results follow.

A short description of the assay: coupled detection enzyme interference, dose response, artefact control for MgcRacGAP inhibitor project, biochemical, coupled enzyme counter-screen (AID 624351).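 Further: signal is the ADP detection kit reading of free GDP without any GAP enzyme.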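 On inhibition: 0% = median positive control wells and 100% = median negative control wells.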 To be noted: ADP Hunter coupled enzyme counter-screen, fluorescence, no MgcRacGAP; series mostly up to 80 µM.
For orientation: IC50 means the concentration that gives 50% inhibition. As for `CCN(CC)Cc1cc(Nc2c3ccccc3nc3c4ccccc4n(C)c23)cc(CN(CC)CC)c1O`, the IC50 is 20.9 µM (active).
Same read-out and setting: the value for `Nc1ccc(-c2nc3ccc(N)cc3s2)cc1` was 75.8 µM (active); that for `CCN(CC)c1ccc(/C=N/NC(=O)OC)c(O)c1` was 62.6 µM (active); that for `COc1cc(/C=C/C(=O)OCC(=O)N2CC3(C)CC2CC(C)(C)C3)ccc1O` (centres undefined) was 44.7 µM (active).
As for `COc1cc(OC)c(OC)cc1CN1CCN(C(=O)c2cccc3ccccc23)CC1`, the IC50 entry is “inactive”.
As for `O=C1C(=Cc2ccco2)CCC1=Cc1ccco1`, the inhibition was -16.6% [at 10 µM] (inactive). Take `COc1ccc(-c2cn[nH]c2-c2ccc(O)cc2O)cc1OC`: the IC50 was 57.6 µM (active).
On the same count and under the same terms, the value for `Nc1ccc(Nc2ccccc2)c(Cl)c1` was 15.9 µM (active).
On the same count and under the same terms, the value for `COc1ccc(/C=N/Nc2ncnc3sc4c(c23)CCCC4)cc1O` was 69.1 µM (active); that for `O=C1C=C(Nc2ccc(O)cc2)C(=O)c2ccccc21` was 24.7 µM (active); that for `Nc1nc2c(s1)CCc1ccccc1-2` was 48.5 µM (active).
As for `CCN(CC)c1ccc(NC(=O)C2=CC=CN3CCS(=O)(=O)N=C23)cc1`, the IC50 was 74.2 µM (active).
In the case of `Cc1ccc2nc(/C(C#N)=C/c3ccc(O)c(O)c3)[nH]c2c1`, the IC50 was 26.8 µM (active).
Still for that read-out and setting: the value for `CN=C1S/C(=C\c2ccc(O)c(Br)c2)C(=O)N1C` was 45.8 µM (active).
The same measure, in the same setting: the value for `O=C1C=CC(=O)N1c1ccccc1N1C(=O)C=CC1=O` was “inactive”.
On the same count and under the same terms, the entry for `Cc1sc2c3ccsc3ccc2[n+]1C` is “inactive”; for `Cc1cc(-c2n[nH]c(=S)n2/N=C/c2sccc2C)n[nH]1` it is 62.4 µM (active).
Take `COCCCNc1nc(=S)[nH]c2cc(OC)c(OC)cc12`: the IC50 was 74.1 µM (active).
On the same count and under the same terms, the entry for `C=CCc1cc(Cl)ccc1OCCn1ccnc1` is “inactive”; for `COc1cc(/C=N/N=C2/SCC(=O)N2c2ccc(O)cc2)ccc1O` it is 48.1 µM (active).
Same read-out and setting: the entry for `COc1ccc(OC(=O)C2CC(=O)N(c3ccc(C)cc3)C2)cc1` (centres undefined) is “inactive”; for `Cc1nc(Cl)cc(N/N=C/c2ccc(O)cc2O)n1` it is 17.3 µM (active); for `CN(C)S(=O)(=O)c1cc(NC(=O)CNCCN2CCOCC2)ccc1Cl` it is “inactive”.
On the same count and under the same terms, the value for `O=C1C(=C(I)I)c2ccccc2-c2ccccc21` was “inactive”; that for `COc1cccc2c3cccc(OC)c3c3[nH]cnc3c12` was “inactive”.
In the case of `COc1cc(OC)c(Cl)cc1N`, the IC50 was 43.9 µM (active).
Consider `CC(=O)Nc1ccc(OC(=O)c2ccc(Br)c([N+](=O)[O-])c2)cc1`, for which the IC50 result was “inactive”.
Still for that read-out and setting: the value for `COc1cc2cc(-c3ccc(O)cc3O)nc(C)c2cc1OC` was 45.1 µM (active); that for `C[n+]1ccc(/C=C/c2ccccc2O)c2ccccc21` was “inactive”; that for `CCOC(=O)C1CCN(Cc2cccc(Oc3ccccc3)c2)CC1` was “inactive”.
Still for that read-out and setting: the figure for `COc1cc(/C=N/NC(=O)C(C)n2nnc3ccccc32)ccc1O` (centres undefined) is 23.6 µM (active); for `C[n+]1c2cc(N)ccc2cc2ccc(N)cc21` it is “inactive”.
The same measure, in the same setting: the value for `CCCN(CCO)CCCc1ccccc1` was “inactive”; that for `O=C(/C=C/c1ccc(O)c(O)c1)OC(Cc1ccc(O)c(O)c1)C(=O)O` (centres undefined) was 44.1 µM (active).
Consider `O=C1/C(=C\c2ccc(O)c(O)c2)N=C2CCCCCN12`, for which the IC50 was 18.3 µM (active).
Same read-out and setting: the value for `CCn1c(=S)[nH]c2c(=O)n(C)c(=O)n(C)c21` was 18.9 µM (active).
Same read-out and setting: the value for `CC1CCN(S(=O)(=O)c2ccc3c(c2)C(Cl)(Cl)C(=O)N3)CC1` was “inactive”; that for `COc1cc(/C=N/NC(=O)C(=O)Nc2ccccn2)ccc1O` was 27.8 µM (active).
For `COc1cc(/C=N/NC(=O)c2ccc(=O)[nH]n2)ccc1O`, the IC50 is 26.3 µM (active).
Still for that read-out and setting: the value for `CC(C)C1N=C2c3ccccc3N=C(SCC(=O)c3ccc(O)c(O)c3)N2C1=O` (centres undefined) was 34.7 µM (active); that for `O=C(O)c1ccc2nc(-c3ccco3)c(-c3ccco3)nc2c1` was “inactive”; that for `CC1=NN(c2ccccc2)C(=O)/C1=C/C=C/C=C/N(C)C` was 68.9 µM (active).
With `Cc1ccc(/C=N/Nc2ccc(C(=O)O)cc2)s1`, the IC50 was 79.7 µM (active).
Regarding `CCCCNc1nc(=S)[nH]c2cc(OC)c(OC)cc12`, the IC50 is 68.9 µM (active).
Still for that read-out and setting: the value for `N#Cc1c(Nc2ccccc2)s[nH]c1=O` was “inactive”; that for `Cc1ccc(C2CC(=O)N3CN(c4ccc(Br)cc4)CSC3=C2C#N)o1` (centres undefined) was “inactive”; that for `CCOC(=O)N1CCC(N2CCN(S(=O)(=O)c3ccc4ccccc4c3)CC2)CC1` was “inactive”.
On the same count and under the same terms, the value for `COc1ccc2c(C)cc3n[nH]c(=S)n3c2c1` was 15.8 µM (active); that for `CC(=O)Nc1ccc(OC(=O)Cc2ccc(Cl)cc2)cc1` was “inactive”; that for `COc1ccc(CN2CCN(CCCCOc3ccc(Cl)cc3)CC2)c(OC)c1OC` was “inactive”.
Same read-out and setting: the figure for `O=C(c1ccccc1)c1ccc(C(=O)N2CCN(c3ccc(O)cc3)CC2)cc1` is 39 µM (active); for `COCC(C)NCc1ccccc1C` (centres undefined) it is “inactive”.
Consider `COc1ccc(CN2CCN(CCSc3ccc(C)cc3)CC2)c(OC)c1OC`, for which the IC50 result was “inactive”.
On to `CC(=C/c1ccccc1)/C=N/n1c(-c2ccco2)n[nH]c1=S`, for which the IC50 was 66.7 µM (active).
Still for that read-out and setting: the value for `CN(C)c1ccc(Sc2ccc3nc(N)nc(N)c3c2)cc1` was 53.7 µM (active); that for `CCc1cc(/C(Cc2cscn2)=N\O)c(O)cc1O` was 52.1 µM (active).
Still for that read-out and setting: the figure for `Nc1ccc(Nc2nc(-c3ccncc3)cs2)cc1` is 9.43 µM (active).
Consider `COc1cc(/C=N/NC(=O)c2cc3ccccc3[nH]2)ccc1O`, for which the IC50 is 20.8 µM (active).
`O=C(Oc1ccc2c(c1)OCO2)c1ccncc1`: the IC50 entry is “inactive”.
Turning to `COc1cc(/C=C/C(=O)OCC(=O)NC(=O)NC(C)C)ccc1O`, the IC50 is 42.8 µM (active).
Still for that read-out and setting: the value for `Nc1ccc2ccc(O)cc2c1` was 31.5 µM (active); that for `C/C=C/c1ccc(OCCCCN(C)Cc2ccccc2)c(OC)c1` was “inactive”.
Same read-out and setting: the entry for `N#CC(C#N)=C1C=CC=CN1/C(=C\c1ccco1)C(=O)c1ccc(Br)cc1` is “inactive”; for `COc1cccc(C(=O)N2CCN(C3CCCCC3)CC2)c1` it is “inactive”.
In the case of `O=[N+]([O-])c1ccccc1OCCNCc1ccccc1`, the IC50 result is “inactive”.
With `OCCN(CCO)c1ccc2ccccc2c1`, the IC50 is 65 µM (active).
For the molecule `CCOc1cc(/C=C2/N=C(C)C(C(=O)OC)=C2O)ccc1O`, the IC50 is 29.6 µM (active).
Same read-out and setting: the value for `CCN(CC)c1ccc(NS(=O)(=O)c2ccc(-c3ccc(=O)[nH]n3)o2)c(C)c1` was “inactive”.
With `O=c1[nH]c2ccccc2nc1/C=C/c1ccc(O)cc1`, the half-maximal inhibitory concentration (IC50) was 36.9 µM (active).
Regarding `CN(C)C(=S)N=c1ssc(=S)n1Cc1cccnc1`, the IC50 result is “inactive”.
The same measure, in the same setting: the value for `COc1cc2cc(NC(C)=O)cc(NCc3ccccc3)c2cc1OC` was 61 µM (active).
The same measure, in the same setting: the value for `CCOc1cc(-c2nc3ccccc3s2)ccc1O` was 48.6 µM (active).
The same measure, in the same setting: the entry for `COc1cc(CNCc2ccccc2C(F)(F)F)cc(OC)c1` is “inactive”.
As for `OCCN1CCN(C(=S)Nc2cccc(C(F)(F)F)c2)CC1`, the IC50 entry is “inactive”.
Same read-out and setting: the value for `CN(C)C=NC1=NN(c2cccc(C(F)(F)F)c2)CC1` was 39.3 µM (active); that for `Nc1cc([N+](=O)[O-])ccc1Nc1ccc(O)cc1` was 36.7 µM (active).
Regarding `O=C(Cn1c(C(=O)NCC2CCCO2)cc2sccc21)c1ccccc1` (centres undefined), the IC50 was 81.6 µM (active).
`Nc1ccc2nc(Cc3ccccc3)[nH]c2c1`: the IC50 was 72.6 µM (active).
Still for that read-out and setting: the entry for `Cc1ccc(C(C2=C(O)CC(C)(C)CC2=O)C2C(=O)CC(C)(C)CC2=O)o1` (centres undefined) is “inactive”.
Consider `COc1ccc(NCCC#N)cc1`, for which the IC50 was 82.2 µM (active).
The same measure, in the same setting: the value for `Fc1ccc(CNc2ccc(N3CCN(Cc4ccccc4)CC3)cc2)cc1` was 12.3 µM (active); that for `Cc1[nH]c2ccccc2c1/C=N/Nc1nncn1N` was 62.6 µM (active); that for `O=C(O)C1Nc2c(O)cc(Cl)c([N+](=O)[O-])c2C2C=CCC12` (centres undefined) was “inactive”.
In the case of `O=C1CSC(=Nc2ccc(O)cc2)N1`, the IC50 is 42 µM (active).
Same read-out and setting: the value for `OCCN(C=NC1=NN(c2cccc(C(F)(F)F)c2)CC1)CCO` was 42.2 µM (active); that for `COc1cc(/C=N/NC(=S)NC2CC3CCC2C3)ccc1O` (centres undefined) was 55.3 µM (active).
Same read-out and setting: the value for `O=c1c(O)c(-c2ccc(O)cc2)oc2cc(O)cc(O)c12` was 34.5 µM (active).
With `O=C1C(Nc2ccc(O)cc2)=C/C(=N/S(=O)(=O)c2cccs2)c2ccccc21`, the IC50 was 50.8 µM (active).
The same measure, in the same setting: the value for `COc1cc(/C=N/NC(=O)C(C)Nc2n[nH]c(=O)[nH]c2=O)ccc1O` (centres undefined) was 69.5 µM (active); that for `O=C(CN1CCN(c2ccc(O)cc2)CC1)NC(=O)NCc1ccco1` was 54.7 µM (active); that for `CC(C)(C)N1C(=O)c2ccc(C(=O)Nc3ccc(O)cc3)cc2C1=O` was 29.7 µM (active).
Still for that read-out and setting: the figure for `O=C1OCC/C1=C\c1ccc(O)cc1` is 27.6 µM (active); for `O=C1C=CC2(O[C@H](c3ccccc3)[C@@H](c3ccccc3)O2)[C@H](Sc2ccccc2O)C1` it is “inactive”.
Same read-out and setting: the value for `Cc1ccc(SCCN2CCN(Cc3ccccc3)CC2)cc1` was “inactive”; that for `C/C(CC(=O)Nc1ccc(N(C)C)cc1)=N\NC(=O)c1ccc(F)cc1` was 46.5 µM (active); that for `COc1ccc(C2NC(=O)C(C#N)=C(S)N2c2ccc(C)cc2)cc1OC` (centres undefined) was “inactive”.
For the molecule `COc1ccc(CN2CCN(Cc3ccccc3F)CC2)cc1OC`, the IC50 result was “inactive”.
Still for that read-out and setting: the figure for `COc1cc(/C=N/N2C(=O)c3ccccc3C2=O)ccc1O` is 41.6 µM (active).
As a reminder, the inhibition is the change of the read-out against control, counted positive when it falls.
In the case of `S=c1[nH]nc(Nc2ccccc2Cl)s1`, the IC50 is 51.9 µM (active).
In the case of `O=C(/C(=C/c1cccnc1)n1ccnc1)c1ccc(Cl)cc1Cl`, the IC50 entry was “inactive”.
Same read-out and setting: the value for `Cc1sc2ncnc(N/N=C/c3ccc(O)cc3)c2c1C` was 48.3 µM (active).
On the same count and under the same terms, the figure for `CCN(CC)c1ccc(NC(=O)Nc2ccccc2)cc1` is 53.3 µM (active); for `COc1cc(CN2CCN(c3ccccc3F)CC2)cc(OC)c1O` it is “inactive”.
On the same count and under the same terms, the value for `CCN(CC)c1ccc(S(=O)(=O)N2CCOCC2)cc1NC(=O)CN1CCN(Cc2ccccc2)CC1` was “inactive”.
